Test results as given in PubChem BioAssay (NCI).
Compounds without any hit were thinned out: in the full panel of roughly 83,000, 20% have a hit.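 Negative percent growth values reflect cell death: -40 means 40% of the cells present at the start died, and -100 means all died.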 Active and inactive are the calls of the source. The calls were made as follows: active = growth percent below 10; inactive = the rest.

Key:
Test in all cases: NCI-60 one-dose screen, 48 h (100 = growth as untreated, 0 = no growth, -100 = all killed)
Settings in all cases: 10 µM unless noted
NCI-H23 lung = test system: NCI-H23 lung
NCI-H226 lung = test system: NCI-H226 lung
NCI-H322M lung = test system: NCI-H322M lung
HOP-62 NSCLC = test system: HOP-62 NSCLC
NCI-H460 lung = test system: NCI-H460 lung
HOP-92 NSCLC = test system: HOP-92 NSCLC
NCI-H522 lung = test system: NCI-H522 lung
A549/ATCC NSCLC = test system: A549/ATCC NSCLC
786-0 renal = test system: 786-0 renal
COLO 205 colon = test system: COLO 205 colon
DU-145 prostate = test system: DU-145 prostate
K-562 leukemia = test system: K-562 leukemia
MALME-3M melanoma = test system: MALME-3M melanoma
MDA-MB-231 breast = test system: MDA-MB-231 breast
RXF 393 renal = test system: RXF 393 renal
SF-268 CNS = test system: SF-268 CNS
SF-295 CNS = test system: SF-295 CNS
SF-539 CNS = test system: SF-539 CNS
M14 melanoma = test system: M14 melanoma

Measured: growth

CC(Cc1nnc(SCC(=O)Nc2ccc(I)cc2)n1N)c1ccccc1 (stereo not given)
inactive: NCI-H23 lung 99.8% | NCI-H226 lung 87.2% | NCI-H322M lung 95.7% | HOP-62 NSCLC 71% | NCI-H460 lung 96.1% | HOP-92 NSCLC 76.7% | NCI-H522 lung 82.8% | A549/ATCC NSCLC 100% | 786-0 renal 72% | COLO 205 colon 93.9% | DU-145 prostate 94.5% | K-562 leukemia 87.1% | MALME-3M melanoma 108% | MDA-MB-231 breast 81.8% | RXF 393 renal 53.7% | SF-268 CNS 102% | SF-295 CNS 127% | SF-539 CNS 94.3% | M14 melanoma 95.3%

COc1cc(-c2csc(NC(=O)c3cc(C(F)(F)F)cc(C(F)(F)F)c3)n2)cc(OC)c1OC
inactive: NCI-H226 lung 23.6% | NCI-H322M lung 32.7% | HOP-62 NSCLC 46.4% | NCI-H460 lung 13.8% | A549/ATCC NSCLC 26.3% | 786-0 renal 41.6% | COLO 205 colon 37.7% | DU-145 prostate 35% | K-562 leukemia 14.4% | MDA-MB-231 breast 41.1% | RXF 393 renal 56.7% | SF-268 CNS 35.4% | SF-295 CNS 33.9% | SF-539 CNS 56% | M14 melanoma 32.3%
active: NCI-H23 lung -10.2% | HOP-92 NSCLC -10.6% | NCI-H522 lung 3.92% | MALME-3M melanoma 3.36%

NC(=O)NNC(=O)c1ccccc1
inactive: NCI-H23 lung 103% | NCI-H226 lung 106% | NCI-H322M lung 109% | HOP-62 NSCLC 107% | NCI-H460 lung 103% | HOP-92 NSCLC 103% | NCI-H522 lung 107% | A549/ATCC NSCLC 101% | 786-0 renal 101% | COLO 205 colon 118% | DU-145 prostate 115% | K-562 leukemia 103% | MALME-3M melanoma 110% | MDA-MB-231 breast 113% | RXF 393 renal 113% | SF-268 CNS 107% | SF-295 CNS 106% | SF-539 CNS 107% | M14 melanoma 107%

CC(=O)/C=C/c1cc2cc(Cl)ccc2[nH]c1=O
inactive: NCI-H23 lung 87.5% | NCI-H226 lung 85.1% | NCI-H322M lung 90.5% | HOP-62 NSCLC 68% | NCI-H460 lung 78.5% | HOP-92 NSCLC 94.5% | NCI-H522 lung 75.2% | A549/ATCC NSCLC 85.2% | 786-0 renal 74.5% | COLO 205 colon 98.8% | DU-145 prostate 69.8% | K-562 leukemia 50.5% | MALME-3M melanoma 97.2% | MDA-MB-231 breast 84% | RXF 393 renal 79.1% | SF-268 CNS 81.2% | SF-295 CNS 96.9% | SF-539 CNS 85.4% | M14 melanoma 91.2%

Cc1cccc2cc(/C=C/C(=O)/C=C/c3ccc(Cl)cc3)c(=O)[nH]c12
inactive: NCI-H23 lung 62.8% | NCI-H226 lung 62.1% | NCI-H322M lung 88.8% | HOP-62 NSCLC 64.6% | NCI-H460 lung 73.1% | HOP-92 NSCLC 96.3% | NCI-H522 lung 48.4% | A549/ATCC NSCLC 65.6% | 786-0 renal 14.5% | COLO 205 colon 37.8% | DU-145 prostate 39.1% | K-562 leukemia 10.8% | MALME-3M melanoma 106% | MDA-MB-231 breast 25.7% | RXF 393 renal 36.8% | SF-268 CNS 62% | SF-295 CNS 83.8% | SF-539 CNS 69.7% | M14 melanoma 30.5%

Nc1ccc(S(=O)(=O)c2ccc(Cl)cc2)cc1
inactive: NCI-H23 lung 97.9% | NCI-H226 lung 98% | NCI-H322M lung 91.4% | HOP-62 NSCLC 97.8% | NCI-H460 lung 96% | HOP-92 NSCLC 93.4% | NCI-H522 lung 89.7% | A549/ATCC NSCLC 86.6% | 786-0 renal 99% | COLO 205 colon 109% | DU-145 prostate 104% | K-562 leukemia 109% | MALME-3M melanoma 85.7% | MDA-MB-231 breast 92.3% | RXF 393 renal 113% | SF-268 CNS 96.8% | SF-295 CNS 98.2% | SF-539 CNS 86% | M14 melanoma 96.1%

COC(=O)CCCCN=Cc1c(O)c(O)c(C(C)C)c2cc(C)c(-c3c(C)cc4c(C(C)C)c(O)c(O)c(C=NCCCCC(=O)OC)c4c3O)c(O)c12
inactive: NCI-H23 lung 15.6% | NCI-H226 lung 41.4% | NCI-H322M lung 25.4% | HOP-62 NSCLC 27.3% | A549/ATCC NSCLC 21% | 786-0 renal 21.7% | COLO 205 colon 10.2% | DU-145 prostate 24.3% | K-562 leukemia 10.3% | MALME-3M melanoma 42.5% | SF-268 CNS 24.2% | SF-539 CNS 24.2% | M14 melanoma 22.9%
active: NCI-H460 lung 5.03% | HOP-92 NSCLC -10.1% | NCI-H522 lung -0.222% | MDA-MB-231 breast 6.38% | RXF 393 renal 8.84% | SF-295 CNS 2.79%

CN(C)CCCNC(=O)C(c1ccccc1)c1ccccc1
inactive: NCI-H23 lung 93.5% | NCI-H226 lung 106% | NCI-H322M lung 102% | HOP-62 NSCLC 103% | NCI-H460 lung 112% | HOP-92 NSCLC 98% | NCI-H522 lung 89.9% | A549/ATCC NSCLC 89.9% | 786-0 renal 102% | COLO 205 colon 106% | DU-145 prostate 115% | K-562 leukemia 95.2% | MALME-3M melanoma 104% | MDA-MB-231 breast 102% | RXF 393 renal 116% | SF-268 CNS 107% | SF-295 CNS 102% | SF-539 CNS 99.4% | M14 melanoma 101%

Cc1sc2nc(CSc3nnc(-c4ccco4)o3)[nH]c(=O)c2c1C
inactive: NCI-H23 lung 121% | NCI-H226 lung 102% | NCI-H322M lung 131% | HOP-62 NSCLC 115% | NCI-H460 lung 108% | HOP-92 NSCLC 106% | NCI-H522 lung 104% | A549/ATCC NSCLC 101% | 786-0 renal 111% | COLO 205 colon 109% | DU-145 prostate 114% | K-562 leukemia 75.6% | MALME-3M melanoma 128% | MDA-MB-231 breast 106% | RXF 393 renal 98.3% | SF-268 CNS 106% | SF-295 CNS 107% | SF-539 CNS 122% | M14 melanoma 122%

NC(N)=NC(N)=Nc1ccccc1-c1ccccc1
inactive: NCI-H23 lung 100% | NCI-H226 lung 111% | NCI-H322M lung 105% | HOP-62 NSCLC 115% | NCI-H460 lung 105% | HOP-92 NSCLC 109% | NCI-H522 lung 106% | A549/ATCC NSCLC 105% | 786-0 renal 106% | COLO 205 colon 125% | DU-145 prostate 114% | K-562 leukemia 104% | MALME-3M melanoma 110% | MDA-MB-231 breast 116% | RXF 393 renal 112% | SF-268 CNS 113% | SF-295 CNS 113% | SF-539 CNS 110% | M14 melanoma 108%

CC(=O)c1cc(C(=O)c2ccc3c(c2)Sc2ccccc2N3)c2cc(C)ccn12
active: NCI-H460 lung 1.02% | NCI-H522 lung -47.9% | 786-0 renal 9.68% | COLO 205 colon -62.2% | DU-145 prostate 0.638% | K-562 leukemia 5% | MDA-MB-231 breast 3.24% | SF-295 CNS -1.7% | SF-539 CNS -32.5%
inactive: NCI-H23 lung 16.5% | NCI-H226 lung 56.6% | NCI-H322M lung 35.1% | HOP-62 NSCLC 21.1% | HOP-92 NSCLC 42.6% | A549/ATCC NSCLC 14.5% | MALME-3M melanoma 68.2% | RXF 393 renal 49.3% | SF-268 CNS 22.1% | M14 melanoma 17.2%

C=C1C(=O)O[C@H]2[C@H]1CC/C(Cn1cc(-c3ccc(N)cc3)nn1)=C\CC[C@@]1(C)O[C@@H]21
inactive: NCI-H23 lung 22.3% | NCI-H322M lung 78.9% | HOP-62 NSCLC 51.4% | NCI-H460 lung 74% | A549/ATCC NSCLC 48.6% | SF-268 CNS 16.6% | SF-295 CNS 67.6%
active: NCI-H226 lung -14.3% | HOP-92 NSCLC -44.3% | NCI-H522 lung -73.2% | 786-0 renal -61.3% | COLO 205 colon -63.5% | DU-145 prostate 4.28% | K-562 leukemia 6.36% | MALME-3M melanoma -23.1% | MDA-MB-231 breast 4.85% | RXF 393 renal -67.1% | SF-539 CNS -18.7% | M14 melanoma -18.2%

CCOC(=O)c1cc(/C(=N\O)c2cc(OC)c(OC)c(OC)c2)n2cc(C)cc(C)c12
active: NCI-H460 lung 4.9% | NCI-H522 lung -10.6% | SF-295 CNS 1.85%
inactive: NCI-H23 lung 55.2% | NCI-H226 lung 74.3% | NCI-H322M lung 66.2% | HOP-62 NSCLC 32.3% | HOP-92 NSCLC 51.9% | A549/ATCC NSCLC 34.9% | 786-0 renal 19.1% | COLO 205 colon 11.5% | DU-145 prostate 41.9% | K-562 leukemia 12.5% | MALME-3M melanoma 37.8% | MDA-MB-231 breast 34.7% | RXF 393 renal 36.1% | SF-268 CNS 38.7% | SF-539 CNS 15.8% | M14 melanoma 10.5%

O=S=Nc1ccc([N+](=O)[O-])cc1
inactive: NCI-H23 lung 95% | NCI-H226 lung 108% | NCI-H322M lung 95% | HOP-62 NSCLC 89.6% | NCI-H460 lung 102% | HOP-92 NSCLC 107% | NCI-H522 lung 81.5% | A549/ATCC NSCLC 78.8% | 786-0 renal 92.1% | COLO 205 colon 106% | DU-145 prostate 84.8% | K-562 leukemia 75.6% | MALME-3M melanoma 96.8% | MDA-MB-231 breast 95.4% | RXF 393 renal 111% | SF-268 CNS 91.8% | SF-295 CNS 98.9% | SF-539 CNS 95.4% | M14 melanoma 94%

CCSc1nnc(NC(=O)COc2ccc(Cl)cc2C)s1
inactive: NCI-H23 lung 105% | NCI-H226 lung 101% | NCI-H322M lung 120% | HOP-62 NSCLC 100% | NCI-H460 lung 112% | HOP-92 NSCLC 83.2% | NCI-H522 lung 94.4% | A549/ATCC NSCLC 104% | 786-0 renal 94.7% | COLO 205 colon 93.9% | DU-145 prostate 106% | K-562 leukemia 103% | MALME-3M melanoma 106% | MDA-MB-231 breast 111% | RXF 393 renal 89.3% | SF-268 CNS 110% | SF-295 CNS 94.2% | SF-539 CNS 103% | M14 melanoma 105%
